From PubChem BioAssay (NCI) come the findings set out here.

Assay [1] is described as follows: NCI Yeast Anticancer Drug Screen. Data for the rad50 strain (AID 155).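 Also: 0% = growth of vehicle-only cultures of the same strain.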 As to conditions: S. cerevisiae rad50 strain growth inhibition, active compounds read high. The gist of the method: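 A DNA repair-deficient yeast mutant serves as the test organism; compound-induced growth inhibition is calculated against vehicle-treated cells.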
Assay [2] can be described thus: NCI Yeast Anticancer Drug Screen. Data for the mec2-1 strain (AID 157). As to conditions: S. cerevisiae mec2-1 strain, active compounds read high. The gist of the method: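 Yeast mec2-1 mutant treated with compound. Readout: growth inhibition vs vehicle controls.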
A short description of assay [3]: NCI Yeast Anticancer Drug Screen. Data for the sgs1 mgt1 strain (AID 161).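 Also: 0% = growth of cultures given vehicle only.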 As to conditions: S. cerevisiae sgs1 mgt1 strain, active compounds read high. The gist of the method: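 Genetically altered yeast, compound exposure, growth inhibition relative to vehicle.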
The nature of assay [4]: NCI Yeast Anticancer Drug Screen. Data for the cln2 rad14 strain (AID 165).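 Also: 0% = growth equal to vehicle treated cultures.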 As to conditions: S. cerevisiae cln2 rad14 strain, active compounds read high. The gist of the method: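 cln2 rad14 yeast strain; compound exposure; growth inhibition read vs vehicle controls.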
Assay [5] in a line: NCI Yeast Anticancer Drug Screen. Data for the bub3 strain (AID 167). As to conditions: S. cerevisiae bub3 mutant strain, active compounds read high. The gist of the method:
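Inhibition values come from growth of compound-treated mutant yeast normalised to vehicle-treated controls.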

Assay [6] is described as follows: NCI Yeast Anticancer Drug Screen. Data for the mlh1 rad18 strain (AID 175). As to conditions: S. cerevisiae mlh1 rad18 strain growth inhibition, active compounds read high. The gist of the method:
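Yeast w/ defined DNA-repair lesions; compound exposure; growth vs vehicle controls → % inhibition.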

Where [7] appears, read: at 5.0 µM (retest, dose inferred, filed as 0.5).
The mark [8] stands for this setting: at 50.0 µM (retest, dose inferred, filed as 5.0).

About 79,000 compounds went through this panel and 15% of them were active in at least one assay; those are over-represented in the sample as a whole. Values without a mark were called inactive. Calls of active or inactive are those of the source. Rule as the data show it: active = growth inhibition above about 70%; inactive = the rest.

Regarding `CN(C)CCC[Si]1(C)c2ccccc2CCc2ccccc21`, the growth inhibition in assay [1] (setting [7]) is -6%; in assay [1] (setting [8]), 16%; in assay [1] (at 50.0 µM) it was 82.8% (active); in assay [2] (setting [7]), -5%; in assay [2] (setting [8]) it was 15%; in assay [2] (at 50.0 µM), 40%. In addition, the growth inhibition in assay [3] (setting [7]) is -5%; in assay [3] (setting [8]) it was 17%; in assay [3] (at 50.0 µM), 57.4%; in assay [4] (setting [7]), -2%; in assay [4] (setting [8]), -5%; in assay [4] (at 50.0 µM) it was 19.9%. For the same compound, the growth inhibition was -8% in assay [5] (setting [7]); 6% in assay [5] (setting [8]); 71.3% (active) in assay [5] (at 50.0 µM); -3% in assay [6] (setting [7]); 26% in assay [6] (setting [8]); 78.8% (active) in assay [6] (at 50.0 µM).

Regarding `Nc1ccc(C(=O)Nc2ccc(C(=O)Nc3ccc(/C=C/c4ccc(NC(=O)c5ccc(N)cc5)cc4S(=O)(=O)O)c(S(=O)(=O)O)c3)cc2)cc1`, the growth inhibition in assay [1] (setting [7]) was -2%; in assay [1] (setting [8]), 87% (active); in assay [1] (at 50.0 µM), 68.5%; in assay [2] (setting [7]), -21%; in assay [2] (setting [8]), 76% (active); in assay [2] (at 50.0 µM) it was 72.8% (active). Besides, the growth inhibition in assay [3] (setting [7]) is 3%; in assay [3] (setting [8]), 78% (active); in assay [3] (at 50.0 µM), 69.3%; in assay [4] (setting [7]), 16%; in assay [4] (setting [8]), 39%; in assay [4] (at 50.0 µM), 18.3%. The growth inhibition in assay [5] (setting [7]) is -15%; in assay [5] (setting [8]) it was 82% (active); in assay [5] (at 50.0 µM), 70.4% (active); in assay [6] (setting [7]) it was -15%; in assay [6] (setting [8]), 61%; in assay [6] (at 50.0 µM), 74.2% (active).

For the compound `O=C1CC(=Nc2ccc([N+](=O)[O-])cc2)NN1c1c(Cl)cc(Cl)cc1Cl`, the growth inhibition in assay [1] (setting [7]) was -20%; in assay [1] (setting [8]) it was 47%; in assay [1] (at 50.0 µM), 90.7% (active); in assay [2] (setting [7]), -24%; in assay [2] (setting [8]) it was 69%; in assay [2] (at 50.0 µM), 92% (active). The growth inhibition in assay [3] (setting [7]) is -15%; in assay [3] (setting [8]), 96% (active); in assay [3] (at 50.0 µM) it was 92.7% (active); in assay [4] (setting [7]), -15%; in assay [4] (setting [8]), 57%; in assay [4] (at 50.0 µM), 89.4% (active). Besides, the growth inhibition in assay [5] (setting [7]) was -24%; in assay [5] (setting [8]) it was 95% (active); in assay [5] (at 50.0 µM) it was 91.7% (active); in assay [6] (setting [7]), -65%; in assay [6] (setting [8]), 89% (active); in assay [6] (at 50.0 µM) it was 89.5% (active).

`CC(=O)N(c1ccccc1)C(C)C`: the growth inhibition is 6% in assay [1] (setting [7]); 14% in assay [1] (setting [8]); -5.75% in assay [1] (at 50.0 µM); 6% in assay [2] (setting [7]); 0% in assay [2] (setting [8]); -10.2% in assay [2] (at 50.0 µM). The growth inhibition was 1% in assay [3] (setting [7]); 1% in assay [3] (setting [8]); -9.75% in assay [3] (at 50.0 µM); -1% in assay [4] (setting [7]); -5% in assay [4] (setting [8]); 44.4% in assay [4] (at 50.0 µM). Moreover, the growth inhibition in assay [5] (setting [7]) was 10%; in assay [5] (setting [8]), 79% (active); in assay [5] (at 50.0 µM) it was -1.65%; in assay [6] (setting [7]), 14%; in assay [6] (setting [8]), 10%; in assay [6] (at 50.0 µM), 9.8%.

With `C[N+](C)(CCCCCCOc1c(Br)cc(Br)cc1Br)Cc1ccc(Br)o1`, the growth inhibition is 71% (active) in assay [1] (setting [7]); 99% (active) in assay [1] (setting [8]); 99.5% (active) in assay [1] (at 50.0 µM); 38% in assay [2] (setting [7]); 100% (active) in assay [2] (setting [8]); 99.8% (active) in assay [2] (at 50.0 µM). The growth inhibition in assay [3] (setting [7]) was 84% (active); in assay [3] (setting [8]), 100% (active); in assay [3] (at 50.0 µM), 99.8% (active); in assay [4] (setting [7]), 40%; in assay [4] (setting [8]), 99% (active); in assay [4] (at 50.0 µM), 99.2% (active). In addition, the growth inhibition in assay [5] (setting [7]) is 61%; in assay [5] (setting [8]), 99% (active); in assay [5] (at 50.0 µM) it was 99.8% (active); in assay [6] (setting [7]) it was 83% (active); in assay [6] (setting [8]), 99% (active); in assay [6] (at 50.0 µM) it was 99.7% (active).

Regarding `COc1ccc(C(=O)O)c(-c2c(C(=O)O)ccc(OC)c2OC(C)=O)c1`, the growth inhibition is 3% in assay [1] (setting [7]); 1% in assay [1] (setting [8]); 16.5% in assay [1] (at 50.0 µM); -5% in assay [2] (setting [7]); 9% in assay [2] (setting [8]); 3.05% in assay [2] (at 50.0 µM). The growth inhibition in assay [3] (setting [7]) is -18%; in assay [3] (setting [8]), 7%; in assay [3] (at 50.0 µM) it was -3.85%; in assay [4] (setting [7]), 2%; in assay [4] (setting [8]), -2%; in assay [4] (at 50.0 µM) it was 63.7%. Also, the growth inhibition was 0% in assay [5] (setting [7]); -5% in assay [5] (setting [8]); 73% (active) in assay [5] (at 50.0 µM); 14% in assay [6] (setting [7]); 13% in assay [6] (setting [8]); 54.6% in assay [6] (at 50.0 µM).

`COC1OC2COC(c3ccccc3)OC2C(NC(=S)SCc2ccccc2)C1O` (stereo not given): the growth inhibition is -3% in assay [1] (setting [7]); 98% (active) in assay [1] (setting [8]); 99.4% (active) in assay [1] (at 50.0 µM); 0% in assay [2] (setting [7]); 98% (active) in assay [2] (setting [8]); 99.3% (active) in assay [2] (at 50.0 µM). The growth inhibition is -1% in assay [3] (setting [7]); 98% (active) in assay [3] (setting [8]); 99.5% (active) in assay [3] (at 50.0 µM); 3% in assay [4] (setting [7]); 98% (active) in assay [4] (setting [8]); 99.5% (active) in assay [4] (at 50.0 µM). Besides, the growth inhibition was 0% in assay [5] (setting [7]); 99% (active) in assay [5] (setting [8]); 99.2% (active) in assay [5] (at 50.0 µM); 7% in assay [6] (setting [7]); 98% (active) in assay [6] (setting [8]); 99% (active) in assay [6] (at 50.0 µM).

As to `c1ccc2c(c1)CCc1[nH]c3c(c1-2)-c1ccccc1CC3`, the growth inhibition is 24% in assay [1] (setting [7]); 94% (active) in assay [1] (setting [8]); 87.5% (active) in assay [1] (at 50.0 µM); 16% in assay [2] (setting [7]); 96% (active) in assay [2] (setting [8]); 91.2% (active) in assay [2] (at 50.0 µM). The growth inhibition in assay [3] (setting [7]) is 21%; in assay [3] (setting [8]) it was 94% (active); in assay [3] (at 50.0 µM) it was 90.4% (active); in assay [4] (setting [7]) it was 62%; in assay [4] (setting [8]), 95% (active); in assay [4] (at 50.0 µM), 88.4% (active). Also, the growth inhibition in assay [5] (setting [7]) was 69%; in assay [5] (setting [8]), 94% (active); in assay [5] (at 50.0 µM) it was 89.8% (active); in assay [6] (setting [7]), 31%; in assay [6] (setting [8]), 91% (active); in assay [6] (at 50.0 µM), 86.3% (active).

As for `CCN(CC)c1ccc(Cl)c2c1C(O)(C(C)C)C2(C)C` (stereo not given), the growth inhibition in assay [1] (setting [7]) is -20%; in assay [1] (setting [8]) it was 96% (active); in assay [1] (at 50.0 µM) it was 88.2% (active); in assay [2] (setting [7]) it was 9%; in assay [2] (setting [8]), 97% (active); in assay [2] (at 50.0 µM) it was 92.4% (active). Further, the growth inhibition is 1% in assay [3] (setting [7]); 97% (active) in assay [3] (setting [8]); 89.7% (active) in assay [3] (at 50.0 µM); 24% in assay [4] (setting [7]); 98% (active) in assay [4] (setting [8]); 89.3% (active) in assay [4] (at 50.0 µM). For the same compound, the growth inhibition was 14% in assay [5] (setting [7]); 98% (active) in assay [5] (setting [8]); 89.8% (active) in assay [5] (at 50.0 µM); 17% in assay [6] (setting [7]); 98% (active) in assay [6] (setting [8]); 87.5% (active) in assay [6] (at 50.0 µM).

For `O=C(Nc1nc2ccc([N+](=O)[O-])cc2s1)C(=O)C(C1OC(=O)c2ccccc21)[N+](=O)[O-]` (stereo not given), the growth inhibition in assay [1] (setting [7]) is 8%; in assay [1] (setting [8]), 8%; in assay [1] (at 50.0 µM), 88.7% (active); in assay [2] (setting [7]), -7%; in assay [2] (setting [8]), -7%; in assay [2] (at 50.0 µM), 87% (active). In addition, the growth inhibition in assay [3] (setting [7]) was 9%; in assay [3] (setting [8]), 9%; in assay [3] (at 50.0 µM) it was 88.9% (active); in assay [4] (setting [7]) it was 13%; in assay [4] (setting [8]) it was 13%; in assay [4] (at 50.0 µM) it was 67.6%. In addition, the growth inhibition was 4% in assay [5] (setting [7]); 4% in assay [5] (setting [8]); 84% (active) in assay [5] (at 50.0 µM); 0% in assay [6] (setting [7]); 0% in assay [6] (setting [8]); 76% (active) in assay [6] (at 50.0 µM).
